# GPR151 activ: activators of human GPR151 | actives 1% (n = 650,000) | PathHunter beta-arrestin GPR151 cells, luminescence | AID 1508602 | Q8TDV0 | activation, % at 11.2 µM; in the data active means activation above about 4.9%;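 further: 0% = median of compound wells and 100% = cells with positive control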
# Target sequence (Q8TDV0 whole entry, looked up): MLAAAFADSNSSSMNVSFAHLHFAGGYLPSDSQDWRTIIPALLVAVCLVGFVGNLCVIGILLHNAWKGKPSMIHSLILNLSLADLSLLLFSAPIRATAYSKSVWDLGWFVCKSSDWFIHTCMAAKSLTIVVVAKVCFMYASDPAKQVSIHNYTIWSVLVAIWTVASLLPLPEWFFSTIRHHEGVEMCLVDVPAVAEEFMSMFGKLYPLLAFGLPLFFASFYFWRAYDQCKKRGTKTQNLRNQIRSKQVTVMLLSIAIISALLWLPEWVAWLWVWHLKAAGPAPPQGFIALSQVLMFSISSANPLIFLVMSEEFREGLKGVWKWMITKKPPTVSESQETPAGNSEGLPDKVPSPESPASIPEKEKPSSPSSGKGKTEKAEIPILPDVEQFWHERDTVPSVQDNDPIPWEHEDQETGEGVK
# FBW7 act: activators of human E3 ligase FBW7; Q969H0; AlphaScreen FBW7–phospho-cyclin E peptide binding, activator screen; normalized activity (activation), % at 26.1 µM; actives 0.13% (n = 650,000); AID 1259310; in the data active means normalized activity above about 1.9%;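 further: purified mutant Fbw7 with reduced substrate affinity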
# MITF inh: blocks human microphthalmia-associated transcription factor; O75030; AlphaScreen MITF homodimerization, bead proximity signal; inhibition, % at 2.6 µM; actives 0.91% (n = 650,000); AID 1259374; in the data active means inhibition above about 50%;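 further: 0% = vehicle wells with protein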
# TEAD-YAP inh: TEAD-YAP interaction inhibition. HEK-TIYL cells, TEAD-Gal4/YAP UAS-luciferase luminescence. inhibition, % at 9.12 µM. actives 1.4% (n = 640,000). AID 1259422; in the data active means inhibition above about 32%;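 further: 0% = median of test compound wells and 100% = reference inhibitor wells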
# MITF inh conf: human MITF inhibition, confirmation. shares compounds with MITF inh. AlphaScreen MITF homodimerization, biotin/His-MITF beads. inhibition, % at 2.6 µM. actives 16% (n = 4,700). AID 1259372;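 active means inhibition above a cutoff derived from the DMSO control wells, cut at about 28% in these data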;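 further: 0% = MITF dimer wells with DMSO only; inhibitors lower the bead chemiluminescence by keeping MITF from dimerizing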
# AlphaScreen DR: AlphaScreen optical interference, dose response counter-screen; shares compounds with MITF inh; AlphaScreen optical interference counterscreen, cell-free; IC50, µM; actives 6% (n = 480); AID 1259373; call rule not given here
# AlphaScreen intf2: counter-screen: compounds optically interfering with AlphaScreen. shares compounds with MITF inh. LysRS AlphaScreen counterscreen, signal interference, triplicate. inhibition, % at 2.6 µM. actives 7.6% (n = 4,700);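 active means inhibition above a cutoff derived from the DMSO control wells, cut at about 30% in these data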
# Active calls of the source: *; . = no result shown. Most compounds without a hit are left out; they make up all but 3.5% or so of the library.
SMILES,GPR151 activ,FBW7 act,MITF inh,TEAD-YAP inh,MITF inh conf,AlphaScreen intf2,others
CCN(CC)c1nc(-c2ccc(C)cc2)nc2ccccc12,0,0,-15,-16,.,.,
COc1cc(OC)cc(C(=O)N2CCN(Cc3ccc(Cl)cc3)CC2)c1,-1,0,58*,10,27,15,
CCc1nc2ccccc2c(NC(=O)CN2CCN(CCO)CC2)c1C,0,0,69*,-1,7,10,
CN(CCc1ccccn1)Cc1ccccc1Br,0,0,81*,3,1,11,
NC(=O)C1CCN(C(=O)c2ccc3c(=O)n(C4CCCCC4)c(SCC(=O)N4CCCC4)nc3c2)CC1,0,0,-3,1,.,.,
Cc1c(NC(=O)CCN2C(=O)C3C4CCC(C4)C3C2=O)ccc(Br)c1Cl (stereo unspecified),-1,0,68*,-19,10,-3,
CCN1CCN(CC(=O)Nc2nnc(C)s2)CC1,0,0,74*,4,8,9,
COc1cccc(CN2CCN(Cc3ccco3)CC2)c1,-1,0,76*,-9,14,20,
CC1(C)CC(=O)C=C(NCCN2CCN(C(=O)Nc3ccc(Cl)c(Cl)c3)CC2)C1,2,0,73*,0,9,10,
CC1NC(=O)NC1CCCCCC(=O)OCC(=O)c1ccccc1 (stereo unspecified),-2,-1,115*,-9,118*,100*,
COc1ccc(C(=S)N2CCCCC2)cc1OC(=O)CCc1ccccc1,1,0,61*,4,10,15,
COc1ccc(CNCC(=O)Nc2cccc3ccccc23)cc1,1,0,7,-8,.,.,
CC1(C)C(c2ccc(F)cc2)=[N+]([O-])C2(CCCCC2=O)N1O (stereo unspecified),2,1,8,-7,.,.,
Cc1ccc(N(CC(C)C)S(=O)(=O)c2nnc(NC(=O)CC(C)C)s2)cc1,-2,0,-1,-2,.,.,
CCN1CCN(CC(=O)c2ccco2)CC1,-1,0,70*,-2,15,16,
CCCC(=O)Nc1ccc(Nc2nc(C)cc(N3CCOCC3)n2)cc1,1,0,2,24,.,.,
CCCOc1c(Br)cc(/C=C2\NC(=S)NC2=O)cc1OCC,0,0,1,1,.,.,
Cn1c(SCc2cc(=O)oc3cc(O)c(O)cc23)nc2ccccc21,-3,0,42,-4,.,.,
CCOc1ccc2c(c1)C(C)=CC(C)(C)N2C(=O)CCl,-1,0,-5,14,.,.,
CC(=O)Nc1nonc1-c1nc2ccccc2n1Cc1c(F)cccc1Cl,-1,0,3,-6,.,.,
O=C(c1cccnc1)N1CCN(Cc2ccco2)CC1,1,0,53*,2,-16,5,
O=C(c1ccncc1)N1CCN(Cc2ccccc2Br)CC1,0,0,62*,0,-10,-2,
COc1ccc(C(=O)N2CCN(Cc3c[nH]c4ccccc34)CC2)cc1,0,0,76*,16,-12,-6,
CCCCc1nc2ccccc2c(NC(=O)CN2CCN(C(=O)c3ccccc3)CC2)c1CCC,4,0,62*,0,16,22,
COC(=O)C(C)CN1CCc2ccccc2C1 (stereo unspecified),-1,1,47,-1,.,.,
SMILES,GPR151 activ,FBW7 act,MITF inh,TEAD-YAP inh,MITF inh conf,AlphaScreen intf2,others
Fc1cccc(Cl)c1Cn1nnc2c(NCCc3ccccn3)ncnc21,0,0,-11,0,.,.,
N#CCCc1cccc(NC(=O)c2cc3nc(-c4ccc(Cl)cc4)cc(C(F)(F)F)n3n2)c1,-1,0,0,6,.,.,
Cc1ccc(-n2c(SCC(=O)Nc3cc(C)on3)nc3c(sc(=S)n3-c3ccc(Cl)c(C)c3)c2=O)cc1,0,0,-10,-13,.,.,
Cc1cc(OCCCN2CCNCC2)ccc1[N+](=O)[O-],3,0,35,0,.,.,
Cc1ccn2c(N)c(-c3ccccc3)nc2c1,-1,0,16,-8,.,.,
COc1ccc(C23CC4CC(CC(C4)C2)C3)cc1[N+](=O)[O-],0,0,0,-1,.,.,
O=C(NC1CCCCC1)c1cnc(N2CCN(c3ncccn3)CC2)c2ccccc12,-1,0,2,0,.,.,
COC(=O)c1ccc(-n2c(C)cc(C(=O)COC(=O)c3ccccc3C=O)c2C)cc1,-1,0,12,7,.,.,
O=C(CNCc1ccc(F)cc1)Nc1ccc(C(=O)N2CCCCC2)cc1,-1,0,69*,6,9,17,
CCOc1ccc(NC(=O)CSC2=C(C#N)C(c3ccco3)C(C(=O)Nc3ccccc3C)=C(C)N2)cc1 (stereo unspecified),1,0,63*,7,0,3,
Cc1noc(C)c1-c1cncc(C(=O)NCCOc2ccccc2)c1,-1,0,12,-5,.,.,
Cc1cc(F)ccc1NC(=O)CSc1ccsc1[N+](=O)[O-],1,0,14,6,.,.,
CCCN(CCC)C(=O)c1c(NC(C)=O)sc2c1CCCCC2,2,0,65*,-10,63*,38*,
C=CCSc1nnc2c(n1)OC(c1ccc(OC(=O)CC)cc1)Nc1ccccc1-2 (stereo unspecified),-1,0,-2,-40,.,.,
NC(C(=O)Nc1ccc(-c2ccnc3[nH]ccc23)cc1)c1ccc(F)cc1F (stereo unspecified),-1,0,8,8,.,.,
Cc1ccc(S(=O)(=O)N2CCN(CC(=O)Nc3cc(Cl)ccc3C)CC2)cc1C,4,0,53*,3,-10,-6,
CCOc1ccc2nc(SCCC(=O)Nc3ccc(OC)cc3)sc2c1,3,0,1,28,.,.,
COc1ccc(C(=O)N2CCN(Cc3ccc4c(c3)OCO4)CC2)cc1,0,0,55*,-3,4,14,
C(=N\c1nc2ccccc2s1)/Nc1nc2ccccc2s1,-3,0,52*,-3,12,16,
c1ccc(CNc2nc(-c3ccccn3)nnc2-c2ccccc2)cc1,0,-1,106*,3,101*,100*,

# Assay outcomes from PubChem BioAssay.
